# Laboratory results from PubChem BioAssay (NCATS).
# Records with an inconclusive call do not appear. Where a call stands in place of a potency, no number is given. Activity calls are given as the source filed them. The call rests on the fitted dose curve; in most records, active means well fitted cell-killing curve with a large enough effect; inconclusive means small, poorly fitted or top-dose-only effect; inactive means flat fitted curve, though single readings scatter.
# Assay: Panc-1005 Cancer Cell Toxicity qHTS against the NCATS CANVASS Library (AID 1347349); further: nearly all actives have a fitted effect of over 60% in size
# Conditions: Panc-1005 viability, CellTiter-Glo luminescence, 72 h; series mostly up to 38.3 µM
# Excerpt: (§1) Natural products and their derivatives continue to be wellsprings of nascent therapeutic potential. However, many laboratories have limited resources for biological evaluation, leaving their previously isolated or synthesized compounds largely or completely untested. To address this issue, the Canvass library of natural products was assembled (https://tripod.nih.gov/canvass), in collaboration with academic and industry researchers, for quantitative high-throughput screening (qHTS) across a diverse set of cell-based and biochemical assays. The pure (>85% purity by liquid chromatography/mass spectrometry [LC/MS]) Canvass library of 346 natural products were submitted by 45 academic laboratories and companies around the world. We collected pure natural products to circumvent deconvolution and structure elucidation due to time and resource limitations. The library was formatted into 1536-well plates and evaluated in 50 qHTS (in an 11-pnt concentration series) bioassays with broad scope of disease-relevant mechanisms. The resulting data set from 50 different assays was then systematically analyzed to identify overall trends and specific natural products with interesting biological activities. Reported herein are the results of each individual qHTS and their corresponding assay protocol. National Center for Advancing Translational Sciences (NCATS), Rockville, MD National Institute of Health (NIH), Bethesda, Maryland
# (§2) Cancer Cell Toxicity protocol for cell lines COV-362, OV-KATE, OV-SAHO, UWB1.289, UWB1.289-WTBRCA1, HEK-293, HPAF-II, Panc-1005, SW1088, or U-118MG. 1. In a 1536 well, white solid bottom tissue culture plates (Corning 7494), corresponding cells (COV-362, OV-KATE, OV-SAHO, UWB1.289, UWB1.289-WTBRCA1, HEK-293, HPAF-II, Panc-1005, SW1088, or U-118MG) were dispensed in each well at a final concentration of 1000 cells / well (6uL volume) using the Multidrop Combi (Thermo Fisher Scientific) dispenser. 2. […] Luminescence signal was acquired via the ViewLux plate reader (PerkinElmer) using a clear filter, 2 second exposure and 2x binning settings.
row,Structure (SMILES),outcome
1,CC(=O)O[C@H]1C[C@@]2(C)[C@@H](CC[C@H]3[C@@]4(C)C=CC(=O)[C@@H](C)[C@@H]4[C@H](OC(C)=O)C(=O)[C@@]32C)/C1=C(\CCC=C(C)C)C(=O)O,inactive
2,CC(C)c1ccc2c(c1)CCC1[C@](C)(C(=O)O)CCC[C@]21C (some centres undefined),inactive
3,C/C(=C\CC/C(C)=C/CC[C@]1(C)CCc2cc(O)cc(C)c2O1)CC/C=C(\C)C(=O)O,inactive

# Assay: SW1088 Cancer Cell Toxicity qHTS against the NCATS CANVASS Library (AID 1347350); further: nearly all actives have a fitted effect of over 75% in size; further: potency means the concentration at half of the fitted maximal effect
# Conditions: SW1088 viability, CellTiter-Glo luminescence, 72 h; series mostly up to 76 µM
# Excerpt: as §1, §2
row,Structure (SMILES),Potency
1,O=C(/C=C/C=C/c1ccc2c(c1)OCO2)N1CCCCC1,inactive
2,CC(C)c1ccc2c(c1)CCC1[C@](C)(C(=O)O)CCC[C@]21C (some centres undefined),inactive
3,C/C(=C\CC/C(C)=C/CC[C@]1(C)CCc2cc(O)cc(C)c2O1)CC/C=C(\C)C(=O)O,18.8 µM (active)

# Assay: U-118MG Cancer Cell Toxicity qHTS against the NCATS CANVASS Library (AID 1347351)
# Conditions: U-118MG viability, CellTiter-Glo luminescence, 72 h; series mostly up to 76 µM
# Procedure, shortened: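 Viability was assessed by adding CellTiter-Glo reagent to treated cultures and reading luminescence after 15min at room temperature. Treatment lasted 72 h at 37 degrees C/5% CO2, using an 11-point series on 1000 cells/well.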
row,Structure (SMILES),outcome
1,CC(=O)O[C@H]1C[C@@]2(C)[C@@H](CC[C@H]3[C@@]4(C)C=CC(=O)[C@@H](C)[C@@H]4[C@H](OC(C)=O)C(=O)[C@@]32C)/C1=C(\CCC=C(C)C)C(=O)O,inactive
2,O=C(/C=C/C=C/c1ccc2c(c1)OCO2)N1CCCCC1,inactive
3,CC(C)c1ccc2c(c1)CCC1[C@](C)(C(=O)O)CCC[C@]21C (some centres undefined),inactive
4,C/C(=C\CC/C(C)=C/CC[C@]1(C)CCc2cc(O)cc(C)c2O1)CC/C=C(\C)C(=O)O,inactive

# Assay: COV-362 Cancer Cell Toxicity qHTS against the NCATS CANVASS Library (AID 1347352)
# Conditions: COV-362 viability, CellTiter-Glo luminescence, 72 h; series mostly up to 38.3 µM
# Procedure, shortened: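 qHTS cytotoxicity: compounds tested in 11 concentrations on 1000 seeded cells per well over 72 h; bortezomib served as control; signal from CellTiter-Glo luminescence.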
row,Structure (SMILES),outcome
1,CC(=O)O[C@H]1C[C@@]2(C)[C@@H](CC[C@H]3[C@@]4(C)C=CC(=O)[C@@H](C)[C@@H]4[C@H](OC(C)=O)C(=O)[C@@]32C)/C1=C(\CCC=C(C)C)C(=O)O,inactive
2,O=C(/C=C/C=C/c1ccc2c(c1)OCO2)N1CCCCC1,inactive
3,CC(C)c1ccc2c(c1)CCC1[C@](C)(C(=O)O)CCC[C@]21C (some centres undefined),inactive
4,C/C(=C\CC/C(C)=C/CC[C@]1(C)CCc2cc(O)cc(C)c2O1)CC/C=C(\C)C(=O)O,inactive
